Measured values published in PubChem BioAssay (Tox21).
Records with an inconclusive call do not appear. Values without a mark were called inactive. The source made the active and inactive calls. Calls follow the shape of the full dose curve.

target: Progesterone receptor (Homo sapiens) (UniProt P06401); assay: qHTS assay to identify small molecule agonists of the progesterone receptor (PR) signaling pathway (AID 1346784); details: PR-UAS-bla HEK293T, beta-lactamase FRET ratio, 16 h; series mostly up to 92.4 µM; also: nearly all actives have a fitted effect of over 30% in size
Sequence (P06401 whole entry, looked up): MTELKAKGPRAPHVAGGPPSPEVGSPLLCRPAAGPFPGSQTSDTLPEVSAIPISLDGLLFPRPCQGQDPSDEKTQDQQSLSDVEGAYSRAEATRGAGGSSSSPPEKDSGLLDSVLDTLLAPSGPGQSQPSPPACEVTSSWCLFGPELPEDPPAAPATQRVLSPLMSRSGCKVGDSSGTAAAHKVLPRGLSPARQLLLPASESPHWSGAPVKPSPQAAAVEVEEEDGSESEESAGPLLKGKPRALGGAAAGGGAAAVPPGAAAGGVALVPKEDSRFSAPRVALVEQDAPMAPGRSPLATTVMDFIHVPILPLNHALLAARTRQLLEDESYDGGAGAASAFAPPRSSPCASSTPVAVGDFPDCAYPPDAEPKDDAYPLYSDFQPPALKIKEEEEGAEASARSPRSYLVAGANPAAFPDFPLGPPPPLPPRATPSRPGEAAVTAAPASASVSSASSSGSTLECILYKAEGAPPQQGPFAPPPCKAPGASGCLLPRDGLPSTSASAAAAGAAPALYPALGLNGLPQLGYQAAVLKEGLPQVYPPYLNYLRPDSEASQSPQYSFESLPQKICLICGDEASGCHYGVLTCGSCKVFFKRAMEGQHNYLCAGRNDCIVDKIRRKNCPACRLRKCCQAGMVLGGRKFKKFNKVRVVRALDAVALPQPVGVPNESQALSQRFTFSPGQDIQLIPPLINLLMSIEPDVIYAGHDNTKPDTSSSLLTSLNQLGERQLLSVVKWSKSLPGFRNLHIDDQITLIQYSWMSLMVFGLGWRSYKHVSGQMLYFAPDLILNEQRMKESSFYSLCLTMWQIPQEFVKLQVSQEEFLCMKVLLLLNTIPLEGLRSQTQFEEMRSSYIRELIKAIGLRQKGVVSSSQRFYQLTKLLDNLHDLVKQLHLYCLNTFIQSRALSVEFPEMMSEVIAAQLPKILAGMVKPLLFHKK
From the text: U.S. Tox21 Program National Center for Advancing Translational Sciences [NCATS] NIH Chemical Genomics Center [NCGC] U.S. Environmental Protection Agency [EPA] National Institutes of Environmental Health Sciences [NIEHS] National Toxicology Program [NTP] U.S. Food and Drug Administration [FDA] […] Endocrine disrupting chemicals (EDCs) and their interactions with steroid hormone receptors like PR causes disruption of normal endocrine function. To identify the compounds that activate PR signaling, a PR-UAS-bla GripTite cell line i.e. PR-UAS-bla HEK 293T (Invitrogen, Carlsbad, CA, USA) containing a beta-lactamase reporter gene under the control of an Upstream Activator Sequence (UAS) was used to screen Tox21 10K compound library.
Tox21 Assay Protocol Summary: PR-UAS-bla HEK 293T cells were dispensed at 3,000 cells/5 uL of assay medium containing 2% charcoal stripped FBS per well into black wall/clear-bottom 1536-well plates using a Multidrop Combi (ThermoFisher Scientific, Waltham, MA) dispenser. After the assay plates were incubated at a 37C and 5% CO2 for 6hr, 23 nL of compounds dissolved in DMSO, positive controls or DMSO only was transferred to the assay plate by a Pintool station (Kalypsys, San Diego, CA). The plates were incubated at 37C and 5% CO2 for 16hr. Then 1 uL of LiveBLAzer B/G FRET substrate was added using a BioRAPTR FRD (Flying Reagent Dispenser, Aurora Discovery, San Diego, CA). After the plates were incubated at room temperature for 2 hours, fluorescence intensity was measured by an Envision plate reader (PerkinElmer, Shelton, CT).
% is scaled to controls: 0 for no effect and ±100 for the full control effect.

| Structure (SMILES) | outcome | activation |
| --- | --- | --- |
| C=CC[N+]1([C@H]2C[C@H]3[C@@H]4CC[C@H]5C[C@H](OC(C)=O)[C@@H](N6CCCCC6)C[C@]5(C)[C@H]4CC[C@]3(C)[C@H]2OC(=O)CC)CCCCC1 | inactive |  |
| CCCCCCc1ccc(N)cc1 | inactive |  |
| CC(C)(C)c1ccc(OCC2CO2)cc1 (stereo not given) | inactive |  |
| CC(C)(C)c1ccc(S)cc1 | inactive |  |
| COc1ccc2[nH]c(S(=O)Cc3ncc(C)c(OC)c3C)nc2n1 (stereo not given) | inactive |  |
| CCCCCc1ccc(N)cc1 | inactive |  |
| CCCCCCCC/C=C\CCCCCCCC(N)=O | inactive |  |
| CCCC(C)C | inactive |  |
| COC(Cc1ccccc1)OC | inactive |  |
| COC(=O)CSc1cc(N=c2sc(=O)n3n2CCCC3)c(F)cc1Cl | inactive |  |
| C=CCCCCCC | inactive |  |
| Cc1cc(NC(=O)C(=O)O)cc(C)c1Oc1ccc(O)c2c1CCC2 | inactive |  |
| OC(CCN1CCCCC1)(c1ccccc1)C1CCCCC1 (stereo not given) | inactive |  |
| OCC1CC2CC1C1CCC(CO)C21 (stereo not given) | inactive |  |
| O=C(c1ccccc1)c1ccc2n1CCC2C(=O)O (stereo not given) | inactive |  |
| CN1CCC(=C2c3ccccc3C=Cc3ccccc32)CC1 | inactive |  |
| CC(=O)N(CC(=O)N(C)C)c1ccccc1 | inactive |  |
| O=C(Cl)c1c(Cl)cccc1Cl | inactive |  |
| CN(C)CCCOc1nn(Cc2ccccc2)c2ccccc12 | inactive |  |
| CC1=CCC(C(C)C)C=C1 (stereo not given) | inactive |  |

| Structure (SMILES) | outcome | activation |
| --- | --- | --- |
| CCN(CCO)CCCC(C)Nc1ccnc2cc(Cl)ccc12 (stereo not given) |  | -0.495% [at 8.39 µM] |
| CC(=O)OCCc1ccccc1 | inactive |  |
| CNCC[C@@H](Oc1ccccc1C)c1ccccc1 | inactive |  |
| N#CCc1cccc(C(F)(F)F)c1 | inactive |  |
| CCCCCCCCCCCCCCCCCBr |  | -0.0997% [at 19 µM] |
| CCCCCCOC(=O)CCC | inactive |  |
| Cc1occc1S | inactive |  |
| O=c1[nH]cnc2ccccc12 | inactive |  |
| Oc1ccc(C(O)CNCCCCCCNCC(O)c2ccc(O)c(O)c2)cc1O (stereo not given) | inactive |  |
| O=C(O)COC(=O)Cc1ccccc1Nc1c(Cl)cccc1Cl | inactive |  |
| Cc1ccc(C(N)=O)cc1N | inactive |  |
| O=S(=O)(O)c1ccc(O)c2ncccc12 | inactive |  |
| Cc1cc(O)ccc1N | inactive |  |
| CN(c1nccc(=O)[nH]1)C1CCN(c2nc3ccccc3n2Cc2ccc(F)cc2)CC1 | inactive |  |
| NCc1ccccc1 | inactive |  |
| O=C(O)Cn1c(C(=O)Nc2nc(-c3ccccc3Cl)cs2)cc2ccccc21 | inactive |  |
| CCCCCCCCCC(=O)OCC | inactive |  |
| CC(=O)O[C@H]1C[C@@H]2CC[C@@H]3[C@H](CC[C@@]4(C)[C@H]3C[C@H]([N+]3(C)CCCCC3)[C@@H]4OC(C)=O)[C@@]2(C)C[C@@H]1N1CCCCC1 | inactive |  |
| CC(CN)CCCN (stereo not given) | inactive |  |
| CN1CCN(C2=Nc3ccccc3Sc3ccc(Cl)cc32)CC1 | inactive |  |
